Here are results for 84 molecules from PubChem BioAssay AID1259416 (Broad Institute, 2018).

SMILES strings stand for the structures. Where “and” joins values, the source holds several entries; their conditions need not be identical. Identical values can stand only once. Hit rate of the full screen: of about 69,000 compounds, about 2,600 (3.8%) were called active. The sample holds actives, similar compounds and a random draw of the others, so the mix is not that of the screen. Cut-off read from the data, not from the text of the source: active = activity change below about -70% (passing the limit was not always enough); inconclusive = no clear call, values can overlap the other calls. More than one record can exist for a structure, and the calls need not agree.

This test in a line: inhibitors of Toxoplasma growth in IFN-γ-primed hosts – cell-based, primary screen (AID 1259416).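 Note: host cells are HeLa cells infected with Toxoplasma gondii.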 Conditions: Toxoplasma gondii growth in IFN-gamma-treated host cells; stronger effect = lower value; concentration not given here.
As to `COCc1cnc2n1CCN(C(=O)c1oc3ccccc3c1C)C2C` (centres undefined), the activity change, negative = inhibition was 1.32% (inactive).

Take `COCCN1CC2(CCOCC2)c2cc(NC(=O)C3CCC3)ccc21`: the activity change, negative = inhibition was -48.6% (inactive).

For `O=C(Nc1ccc(C(F)(F)F)cn1)Nc1ccc(-c2ccccc2)s1`, the activity change, negative = inhibition was -27.9% (inactive).

As to `CCn1c(=O)c(-c2nc(-c3ccc(F)c(Cl)c3)no2)c(O)c2ccccc21`, the activity change, negative = inhibition was -48.5% (inactive).

Turning to `Cc1nc(C)n(C(=O)N2CCOCC2)n1`, the activity change, negative = inhibition is -8.09% (inactive).

As for `O=C(CC1Nc2c3ccccc3nc(=S)n2C1=O)N1CCN(c2ccc(Cl)cc2)CC1` (centres undefined), the activity change, negative = inhibition was -16.2% (inactive).

For the molecule `CO[C@@H]1CCN(C(=O)c2ccnn2C)[C@H]2CN(CC3CC3)C[C@@H]12`, the activity change, negative = inhibition was 33.7% (inactive).

For the molecule `Cc1ccc(NC(=O)CC(=O)NCCc2cnc[nH]2)cc1Cl`, the activity change, negative = inhibition was 5.77% (inactive).

On to `O=C(CCC1(c2ccccc2)NC(=O)NC1=O)Nc1ccc(N2CCCCC2)c(F)c1` (centres undefined), for which the activity change, negative = inhibition was -25.7% (inactive).

In the case of `CCN1CCN(c2ncnc3sc(C(=O)NCCc4c[nH]c5ccc(Cl)cc45)c(C)c23)CC1`, the activity change, negative = inhibition was -83.1% (active).

For `O=C(Nc1cccc(N2CCCCS2(=O)=O)c1)c1ccc(-n2cccn2)nc1`, the activity change, negative = inhibition was 6.32% (inactive).

Turning to `O=C1CCc2cc(NC(=O)c3cc(-c4ccccc4)nc4ccccc34)ccc2N1`, the activity change, negative = inhibition is -32.2% (inactive).

`C=CCC1(O)C(C)C(c2ccccc2)N(C)C(c2ccccc2)C1C` (centres undefined): the activity change, negative = inhibition was -91.3% (active).

Consider `Cc1noc2nc(C3CCCN(C(=O)CCc4ccccc4)C3)cc(C(F)F)c12` (centres undefined), for which the activity change, negative = inhibition is -93.3% (active).

For the molecule `Cc1cc(C)cc(NC(=O)N2CCC3(CC2)Nc2ccccc2-n2cccc23)c1`, the activity change, negative = inhibition is 295% (inactive).

For `COc1cccc(-c2nc(C)c(-c3ccc(SCc4ccccc4)nn3)s2)c1`, the activity change, negative = inhibition is -15.2% (inactive).

Consider `COc1ccc2c3c(n(C)c2c1)[C@H](CO)N(C(=O)Nc1cccc(F)c1)CC31CN(Cc2nccs2)C1`, for which the activity change, negative = inhibition is -24.3% (inactive).

Regarding `Cc1cccc(C2c3[nH]c4ccccc4c3CCN2C(=O)c2ccccc2C)c1` (centres undefined), the activity change, negative = inhibition was -84.7% (active).

Turning to `COCC#Cc1ccc([C@@H]2[C@@H](CO)N3CCCCN(C(=O)NC4CCCC4)C[C@H]23)cc1`, the activity change, negative = inhibition is -18.5% (inactive).

With `Cc1ccc(NC(=O)CC(=O)N2CCCC(c3nc(CC(C)C)no3)C2)cc1` (centres undefined), the activity change, negative = inhibition was 25% (inactive).

Turning to `N#Cc1ccc(-c2ccc([C@@H]3[C@@H](CO)N4C(=O)CNC[C@H]34)cc2)cc1`, the activity change, negative = inhibition is -24.8% (inactive).

In the case of `CCOc1cccc(CC(=O)N2CCc3c([nH]c4ccccc34)C2c2ccc(F)cc2)c1OCC` (centres undefined), the activity change, negative = inhibition was -74.9% (active).

Take `O=C(CN1CCCC1=O)N1CCCC2(C=Cc3ccccc3O2)CC1` (centres undefined): the activity change, negative = inhibition is -13.8% (inactive).

As for `Cc1csc(CCCNc2cc(N(C)C)ncn2)n1`, the activity change, negative = inhibition was -14.5% (inactive).

Regarding `Cc1[nH]c(/C=C2\C(=O)Nc3ccc(S(=O)(=O)Cc4c(Cl)cccc4Cl)cc32)c(C)c1C(=O)N1CCC[C@@H]1CN1CCCC1`, the activity change, negative = inhibition was -79.5% (active) and -88.9% (active) and -63.2% (inactive).

As for `Cc1cccc(-c2[nH]n3c(=O)cc(C(C)n4cnc5ccccc5c4=O)nc3c2C)c1` (centres undefined), the activity change, negative = inhibition was -29.3% (inactive).

For the molecule `N#Cc1ccc(C(=O)N2CCC3C2CCC(=O)N3c2cccnc2)cc1` (centres undefined), the activity change, negative = inhibition was -20.1% (inactive).

As to `COc1c(C)cnc(CN(C)C(=O)c2cnn3cc(C)cnc23)c1C`, the activity change, negative = inhibition was -3.21% (inactive).

For `CNc1nc(N2CCN(Cc3nccn3C(C)C)CC2)nc2c1CCC2`, the activity change, negative = inhibition is 8.7% (inactive).

As to `COc1cccc(-c2cn[nH]c2C2CCCN2S(=O)(=O)c2ccc(Cl)cc2)c1` (centres undefined), the activity change, negative = inhibition was -31.9% (inactive).

Consider `COc1ccc(S(=O)(=O)N2CCc3nc(-c4ccccc4)sc3C2)cc1OC`, for which the activity change, negative = inhibition is 62% (inactive).

As to `C/C(=N/N1CCN(Cc2cccc3ccccc23)CC1)c1cccnc1`, the activity change, negative = inhibition is -96% (active).

Turning to `Cc1ccc2c(c1C)-n1cccc1C1(CCN(S(=O)(=O)c3ccc(C4CCCCC4)cc3)CC1)N2`, the activity change, negative = inhibition was 30.2% (inactive).

As for `COc1c(C)c2c(c(O)c1C/C=C(\C)CCC(=O)O)C(=O)OC2`, the activity change, negative = inhibition was -91.9% (active).

Turning to `CN1C(=O)c2cc(NC(=O)C3CCOCC3)ccc2OC[C@@H]2O[C@H](CC(=O)NCc3ccccc3F)CC[C@H]21`, the activity change, negative = inhibition is 11.5% (inactive).

Take `COCc1ccc(C(=O)Nc2ccc3nc(C)[nH]c3c2)o1`: the activity change, negative = inhibition was -55.3% (inactive).

With `O=C(Cc1ccccc1)NCCc1nc(N2CCOCC2)ncc1C(=O)N1CCCC1`, the activity change, negative = inhibition is 8.84% (inactive).

Take `COc1ccc(-c2[nH]ncc2CNC(=O)Cc2cccnc2)cc1`: the activity change, negative = inhibition was -20.6% (inactive).

Turning to `O=C(NCc1cccnc1)c1ccc(N2CCC(NC3C4CC5CC(C4)CC3C5)CC2)cc1` (centres undefined), the activity change, negative = inhibition was 5.88% (inactive).

Turning to `COC(=O)Nc1nc2ccc(Sc3ccccc3)cc2[nH]1`, the activity change, negative = inhibition is -69.1% (inactive) and 7.35% (inactive) and -78% (active).

As to `Cc1cnc(CN(C)C(=O)C(C)(C)NC(=O)c2cccs2)[nH]1`, the activity change, negative = inhibition is -13.9% (inactive).

With `Cc1nn(CC(=O)N(C)Cc2ccccc2)c(=O)c2nc(-c3ccccc3)sc12`, the activity change, negative = inhibition was -55.4% (inactive).

For `Cc1ccsc1CNc1cccc(C(=O)N(C)Cc2snnc2C)c1`, the activity change, negative = inhibition was -4.49% (inactive).

Consider `Cc1cc(C(F)F)nn1CC(=O)NCCn1ncc(-c2ccncc2)c1-c1cccs1`, for which the activity change, negative = inhibition is -65.9% (inactive).

`CC(C)n1cnc2c(N3CCOCC3)nc(C3CCN(Cc4cccnc4)CC3)cc21`: the activity change, negative = inhibition is 1.27% (inactive).

With `CCC(NC(=O)CCNC(=O)c1ccccc1F)c1cccs1` (centres undefined), the activity change, negative = inhibition was 98.8% (inactive).

`Cc1cc(N2CCC(C(=O)Nc3nnc(-c4cccnc4)s3)CC2)n2ncnc2n1`: the activity change, negative = inhibition is -5.63% (inactive).

For the molecule `Cc1ccc(O)c(CCc2ccccc2)n1`, the activity change, negative = inhibition was 8.51% (inactive) and 1.67% (inactive).

In the case of `CCCCc1c(O)cc(-c2ccccc2)n(Cc2ccccc2)c1=O`, the activity change, negative = inhibition was -76.1% (active).

With `CN1CC[C@H](c2c(O)cc(O)c3c(=O)cc(-c4ccccc4Cl)oc23)[C@H](O)C1`, the activity change, negative = inhibition is -76.7% (active).

As to `O=S(=O)(NC[C@H]1[C@H](c2ccccc2)[C@H](CO)N1CC1CC1)c1ccccc1`, the activity change, negative = inhibition was 14.7% (inactive).

As to `CC(NC(=O)CCc1c[nH]c2ccccc12)c1cn2ncsc2n1` (centres undefined), the activity change, negative = inhibition was 23.4% (inactive).

With `CNC(=O)c1ccccc1Nc1nc(Nc2ccc(N3CCOCC3)cc2OC)ncc1Cl`, the activity change, negative = inhibition was -72.7% (active).

Take `N#Cc1ccccc1SCc1ccccc1`: the activity change, negative = inhibition was 27% (inactive).

With `Cc1nc(CN2CCCn3nnc(COC(C)C)c3C2)cs1`, the activity change, negative = inhibition was 9.42% (inactive).

In the case of `Cn1ccnc1-c1ccc(N2CCCC(OCc3cccnc3)C2)nn1` (centres undefined), the activity change, negative = inhibition was -19% (inactive).

In the case of `Cc1cccc(C)c1-c1c(-c2ccccc2)ncn1CCCCN`, the activity change, negative = inhibition was -13.6% (inactive).

On to `Cc1ccc2[nH]c3c(c2c1)CCNC31C(=O)N(C)c2ccc(Br)cc21` (centres undefined), for which the activity change, negative = inhibition was 1.48% (inactive).

As for `Cn1ccnc1-c1c(-c2ccccc2)ncn1CC(O)Cc1ccccc1` (centres undefined), the activity change, negative = inhibition was -0.253% (inactive).

Turning to `Cc1nnsc1CNC(=O)CC1CCc2ccccc21` (centres undefined), the activity change, negative = inhibition is -7.08% (inactive).

For the molecule `O=C1CCc2cc(S(=O)(=O)Nc3cccc(Cl)c3)cc3c2N1CC3`, the activity change, negative = inhibition is -27.2% (inactive).

As for `CN1C(=O)CCc2cc(C(=O)NC3CCCC3)ccc21`, the activity change, negative = inhibition was 9.57% (inactive).

As to `CCCn1cc(C(=O)N(Cc2ccccn2)CC2CCCO2)c(C)n1` (centres undefined), the activity change, negative = inhibition was -1.25% (inactive).

As for `Cc1nc2c(c(N3CCN(C(=O)c4ccccc4F)CC3)n1)CN(Cc1ccccc1)CC2`, the activity change, negative = inhibition was -27.3% (inactive).

Turning to `COc1ccc(C)cc1NC(=O)C(=O)NCCc1sc(-c2ccc(F)cc2)nc1C`, the activity change, negative = inhibition is 0.139% (inactive).

With `COCCN1C(=O)CCc2cc(NC(=O)CC(C)(C)C)ccc21`, the activity change, negative = inhibition is 3.59% (inactive).

For the molecule `Cc1nc2c(c(=O)[nH]1)CCN(C(=O)c1c(-c3ccccc3Cl)noc1C)C2`, the activity change, negative = inhibition was 11.4% (inactive).

As to `C[C@H](CO)N1C[C@H](C)[C@@H](CN(C)Cc2ccc(C(F)(F)F)cc2)Oc2c(NC(=O)NC3CCCCC3)cccc2C1=O`, the activity change, negative = inhibition was -53.4% (inactive).

Consider `Cc1ncc(CN2CCC(Oc3cccc(C(=O)NCc4ccccc4)c3)CC2)s1`, for which the activity change, negative = inhibition is -28.1% (inactive).

Regarding `COCCn1c(C(=O)NCCCN(C)C)cc2c1c1ccccc1n2C`, the activity change, negative = inhibition was -12.8% (inactive).

Regarding `O=C(O)CCC(=O)N1CC2CCC(C1)N2C(=O)c1ccco1`, the activity change, negative = inhibition is 61.2% (inactive).

In the case of `Cc1cc(CN(C)C(=O)c2coc(COc3ccc4sc(C)nc4c3)n2)on1`, the activity change, negative = inhibition was 12.7% (inactive).

As for `CC(C)C(=O)Nc1cccnc1-c1ccc(C(C)N2CCOCC2)cc1` (centres undefined), the activity change, negative = inhibition is 0.361% (inactive).

`CC1(C)[C@]2(C(=O)NCCCc3nc4ccccc4o3)CC[C@@]1(C)OC2=O`: the activity change, negative = inhibition is 4.16% (inactive).

With `Cc1nn(C)c(C)c1CCC(=O)N[C@H]1CCC(=O)NC1c1cccnc1` (some centres undefined), the activity change, negative = inhibition was 85.1% (inactive).

`COc1ccc(OCC(=O)N2CCC3(CC2)Nc2ccc(Cl)cc2-n2cccc23)cc1`: the activity change, negative = inhibition was 25.9% (inactive).

Take `Cc1ccsc1C(=O)N1CCCC2(C1)Nc1cccnc1NC2=NC1CCCC1` (centres undefined): the activity change, negative = inhibition is -22.8% (inactive).

Take `Cc1ccccc1-c1nc2ccc(-n3cnnc3)cc2o1`: the activity change, negative = inhibition was -95.3% (active).

Regarding `COC(=O)c1c(NCc2c(C)noc2C)c2cccc(Cl)c2[nH]c1=O`, the activity change, negative = inhibition was 7.07% (inactive).

Take `Clc1cccc(-c2nnc(-c3nc(NC4CCCC4)c4ccccc4n3)o2)c1`: the activity change, negative = inhibition is -77.4% (active).

Take `Cc1ccc(S(=O)(=O)Nc2ccc3c(c2)C(=O)N([C@H](C)CO)C[C@@H](C)[C@H](CN(C)S(=O)(=O)c2cccs2)OCCCC[C@@H](C)O3)cc1`: the activity change, negative = inhibition was -131% (active).

As to `COc1ccccc1NC(=O)c1nnn(Cc2nc(-c3ccc(C)cc3)oc2C)c1C`, the activity change, negative = inhibition is -82.9% (active).

Take `Cc1cccc(Nc2nc(C(=O)Nc3cccc(Cl)c3C)nc3ccccc23)c1`: the activity change, negative = inhibition was -75.4% (active).

Consider `CN(C)C1CCN(C(=O)c2ccnn2-c2ccc3ccc(-c4ccccc4)cn23)CC1`, for which the activity change, negative = inhibition is -101% (active).
